Source: ChEMBL document CHEMBL4513135, “CO-ADD screening of IQOG CSIS (Spain) compounds”
Measured potencies and affinities stand elsewhere.

What was measured:
Klebsiella pneumoniae = conditions: Concentration 32 ug.mL-1; ASSAY_TEST Inhibition of Bacterial Growth; detection method Absorption (OD600); MEDIA CAMHB; plate type 384well; NBS; CORNING #3640; time 18 hr
Candida albicans = conditions: 32 ug/mL
Cryptococcus neoformans = conditions: Concentration 32 ug.mL-1; ASSAY_TEST Inhibition of Fungal Growth; detection method Resazurin; Absorption (OD600-OD570); plate type 384well; NBS; CORNING #3640

N#CC1(Br)C(=NBr)Oc2c(ccc3ccccc23)C1c1cccc([N+](=O)[O-])c1 (stereo not given) showed an Inhibition (Klebsiella pneumoniae) of 24.92%, an Inhibition (Candida albicans) of 10.2% and an Inhibition (Cryptococcus neoformans) of -69.53%.

COc1nc2nc3c(c(N)c2cc1C#N)CCCC3.Cl gave an Inhibition (Klebsiella pneumoniae) of 10.99%, an Inhibition (Candida albicans) of 1.08% and an Inhibition (Cryptococcus neoformans) of -96.28%.

For COc1cccc(-c2c(C#N)c(=O)oc3c2ccc2ccccc23)c1, the Inhibition (Klebsiella pneumoniae) was 2.22%, the Inhibition (Candida albicans) was 24.3% and the Inhibition (Cryptococcus neoformans) was -2.58%.

With O=C(Cc1c[nH]c2ccccc12)NNCCc1ccccc1 the Inhibition (Klebsiella pneumoniae) was 0.81%, the Inhibition (Candida albicans) was 1.99% and the Inhibition (Cryptococcus neoformans) was -0.59%.

In the case of c1ccc(-c2nc3c4cnn(-c5ccccc5)c4ncn3n2)cc1, the Inhibition (Klebsiella pneumoniae) is reported as 10.22%, the Inhibition (Candida albicans) is reported as -0.93% and the Inhibition (Cryptococcus neoformans) is reported as -6.06%.

Molecule CNC(=O)NC1(C(=O)O)CC1c1ccccc1 (stereo not given) has an Inhibition (Klebsiella pneumoniae) of 13.01%, an Inhibition (Candida albicans) of 0.9% and an Inhibition (Cryptococcus neoformans) of -2.43%.

Molecule COc1ccc(-c2cc(-c3ccccc3)c(C#N)c(N)n2)cc1 has an Inhibition (Klebsiella pneumoniae) of -4.32%, an Inhibition (Candida albicans) of -5.4% and an Inhibition (Cryptococcus neoformans) of -104.15%.

With Cl.Nc1c2c(nc3c1C(c1ccccc1)c1ccc4ccccc4c1O3)CCCC2 (stereo not given) the Inhibition (Klebsiella pneumoniae) was 22.34%, the Inhibition (Candida albicans) was 1.77% and the Inhibition (Cryptococcus neoformans) was -1.1%.

Molecule CCOC(=O)C1=C(C)OC(N)=C(C#N)C1c1cccs1 (stereo not given) has an Inhibition (Klebsiella pneumoniae) of 7.75%, an Inhibition (Candida albicans) of 0.39% and an Inhibition (Cryptococcus neoformans) of -27.56%.

Cc1ccc(C2c3ccc4ccccc4c3Oc3nc4c(c(N)c32)CCCC4)cc1.Cl (stereo not given) was tested, and the Inhibition (Klebsiella pneumoniae) was -14.84%, the Inhibition (Candida albicans) was 5.49% and the Inhibition (Cryptococcus neoformans) was 0.21%.
